Screens as filed in PubChem BioAssay.
Hits are enriched below; roughly 0.86% of the tested compounds scored in any of these assays.
FEN1 inhibitor: blocks human flap endonuclease 1; P39748; Recombinant FEN1 flap cleavage, fluorescence, 15 min; Potency, µM (series often up to 114 µM), without a hit: top-dose activity change, negative = inhibition, hits mostly inhibitors; actives 0.35% (n = 390,000); AID 588795; also: nearly all actives have a fitted effect of over 65% in size
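Quantitative HTS format: each compound was titrated, incubated with 10 nM nuclease for 15 min at room temperature, then challenged with flap substrate at 50 nM final. Signal change over 15 min gave concentration–effect curves.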
PGK inhibitor: blocks T. brucei phosphoglycerate kinase | Potency, µM (top dose mostly 57.5 µM), inactives show at the top dose activity change, negative = inhibition, most hits filed as inhibitors | AID 602233 | PGK/GAPDH coupled, Kinase-Glo luminescence, 60 min | actives 0.043% (n = 380,000); also: nearly all actives have a fitted effect of over 60% in size
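Recombinant glycosomal PGK reaction used 1,3-bisphosphoglycerate generated in-well by GAPDH (100nM final) in 100mM TEA pH 7.6, 5mM MgCl2, 0.01% Tween-20. After 60 minutes at room temperature, ATP was read by Kinase-Glo Plus luminescence end-point.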
BLM helicase inh: blocks DNA unwinding by human BLM helicase; recombinant BLM DNA unwinding, fluorescence dequenching; Potency, µM (top dose mostly 56.1 µM), for inactives: top-dose activity change, negative = inhibition, most hits filed as inhibitors; actives 0.2% (n = 350,000); AID 2528;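 also: plate controls were vehicle for no effect and no enzyme for full effect; nearly all actives have a fitted effect of over 35% in size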
GLS inh: inhibitors of human glutaminase (GLS); O94925; Potency, µM (top dose mostly 45.5 µM), for inactives: at the top dose activity change, negative = inhibition, most hits filed as inhibitors; GLS enzymatic activity, qHTS titration; actives 0.21% (n = 410,000)
Target sequence (O94925 whole entry, looked up): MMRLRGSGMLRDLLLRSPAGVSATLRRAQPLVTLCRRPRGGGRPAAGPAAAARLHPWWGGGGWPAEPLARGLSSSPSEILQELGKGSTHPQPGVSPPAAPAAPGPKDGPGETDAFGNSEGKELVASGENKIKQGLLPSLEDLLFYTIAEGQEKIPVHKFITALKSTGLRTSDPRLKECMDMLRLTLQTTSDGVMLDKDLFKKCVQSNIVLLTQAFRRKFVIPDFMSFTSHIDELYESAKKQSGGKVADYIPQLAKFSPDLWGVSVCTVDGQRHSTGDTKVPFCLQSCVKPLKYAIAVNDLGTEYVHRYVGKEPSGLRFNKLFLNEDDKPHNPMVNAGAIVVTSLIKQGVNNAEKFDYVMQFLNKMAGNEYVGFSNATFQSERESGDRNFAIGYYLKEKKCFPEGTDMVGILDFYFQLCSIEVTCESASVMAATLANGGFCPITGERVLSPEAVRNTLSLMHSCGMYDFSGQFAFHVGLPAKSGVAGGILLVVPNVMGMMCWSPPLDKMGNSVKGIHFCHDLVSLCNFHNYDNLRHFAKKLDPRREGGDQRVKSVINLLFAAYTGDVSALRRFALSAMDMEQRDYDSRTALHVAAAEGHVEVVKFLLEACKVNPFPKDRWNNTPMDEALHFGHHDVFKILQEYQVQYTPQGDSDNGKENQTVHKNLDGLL
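Coupled fluorescence readout: glutamate oxidase/HRP/Amplex Red detect glutamate formed by hKGA from L-glutamine (1 mM solution added). Buffer 45 mM KH2PO4 pH 8.2, 0.02% Tween-20; reads at t0 and 30 min RT.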
APE1 inh: blocks human APE1 abasic DNA cleavage; AID 2517; actives 0.35% (n = 350,000); P27695; Potency, µM (top dose mostly 65.8 µM), without a hit: top-dose activity change, negative = inhibition, usual class: inhibitors; recombinant APE1, TAMRA/BHQ-2 abasic DNA cleavage fluorescence;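 also: plate controls were vehicle for no effect and reference inhibitor for full effect; nearly all actives have a fitted effect of over 55% in size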
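APE1 at 0.75 nM preincubated 15 min at room temperature with compound. Reaction then started with 50 nM double-stranded THF-abasic substrate labelled with TAMRA/BHQ-2, and 525/598 nm fluorescence read kinetically. Activity taken as third-minus-first read difference, normalized to DMSO and NSC13755 controls.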
RECQ1 inh: blocks DNA unwinding by human RECQ1; RECQ1 DNA unwinding, red fluorescence kinetic read; P46063; Potency, µM (doses to about 57.3 µM), without a hit: top-dose activity, negative = inhibition, usual class: inhibitors; actives 0.54% (n = 240,000);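 also: plate controls were vehicle for no effect and no enzyme for full effect; nearly all actives have a fitted effect of over 30% in size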
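50 nM RECQ1T1 preincubated 15 min with compound in Tris pH 8.0 buffer with MgCl2, DTT, Tween-20 and 2.5 ug/ml poly(dI-dC); started with 200 nM TAMRA/BHQ-2 forked duplex and 2 mM ATP. Unwinding read as fluorescence (525/598 nm), two reads 2 h apart.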
Numbers without * were called inactive; i = inactive; ? = inconclusive; / = no result given; ! = a repeat was not active; [ ] = remark or other dose. Calls follow the shape of the dose curve; as a rule, active = well fitted curve in the direction sought with a large enough effect; inconclusive = small, poorly fitted or top-dose-only effect, or another doubt; inactive = no such curve, though single readings can be large; an effect the other way counts as inactive or inconclusive. Unless noted, % is scaled to controls: 0 for no effect and ±100 for the full control effect; potency is read from the fitted curve at half-maximal effect.

SMILES | FEN1 inhibitor | PGK inhibitor | BLM helicase inh | GLS inh | APE1 inh | RECQ1 inh
CCCCN1C(=O)/C(=C/C=C2\Oc3ccccc3N2CC)SC1=S | ? | -6% | -4% | 6% | 13% | i
CC1(OC(=O)C2CCCC2)C(=O)C=C2C=C3CCCN3C=C2C1=O (stereo unspecified) | / | / | -6%[12.4 µM] | / | 2%[12.4 µM] | i[11.5 µM]
C#CCOCCOCCOCCNc1nc(N2CCN(C(=O)CCCCCCCCCCNC(=O)[C@@H](CCSC)n3cc(CCO)nn3)CC2)nc(N2CCN(C(=O)CCCCCCCCCCNC(=O)[C@H]([C@@H](C)CC)n3cc(CCCCCN)nn3)CC2)n1 | 79µM* | 8% | / | ? | ? | /
COc1c(C)c2c(c(O)c1C/C=C(\C)CCC(=O)OCCN1CCOCC1)C(=O)OC2 | / | / | / | / | -4% | /
Cc1cccc(NC(=O)COc2ccccc2C(=O)Nc2ccccc2)c1 | -5% | / | / | / | / | /
COc1cccc(N2C(=O)CC(Nc3ccc(N4CCOCC4)cc3)C2=O)c1 (stereo unspecified) | 7% | -7%[11.5 µM] | -8% | 37% | 4% | -16%
Cc1cc(C)nc(SCc2ccc(C(=O)NN=C3CCCC3)cc2)n1 | 4% | -9% | -3% | 14% | -8% | -7%
O=C(c1ccc2c(=O)n(Cc3ccccc3Cl)c(=S)[nH]c2c1)N1CCCC1 | -2% | 1% | -1% | -12% | 31% | /
S=c1[nH]nc(Cc2ccccc2)n1-c1cccc2ccccc12 | 2% | 2% | 0% | 13µM* | 8% | -2%
COc1ccc(C(C)=NNc2ccc([N+](=O)[O-])cc2S(=O)(=O)Nc2ccccc2C(=O)O)c(OC)c1 | -14% | -18% | / | -17% | 8% | /
Cc1ccc(C(=O)OCc2nnc(-c3ccccc3)o2)s1 | -3% | -9% | / | -4% | -4% | /
Cc1cc(C(=O)NC(Cc2c[nH]c3ccccc23)C(=O)O)c(C)o1 (stereo unspecified) | 4% | -4% | 1% | 5% | 10% | /
COc1cccc(OCC(O)CN2CCC(CN3C(=O)c4cccc5cccc(c45)C3=O)CC2)c1 (stereo unspecified) | 28µM* | -8% | 101% | 0% | ? | 20%
O=C1NC(=Nc2ccccc2)S/C1=C\C=C\c1ccco1 | ? | -6% | 13µM* | 0% | 3% | 2%
O=S(=O)(NCc1ccccc1)c1ccc(Cl)cc1 | 0% | i | -4% | 0% | 3% | -12%
CSc1nc(N(CCO)CCO)c2sc3nc(-c4ccco4)c4c(c3c2n1)CCC4 | ? | ? | 1% | 7.1µM* | 22% | -2%
CCCCCN(CCCCC)c1ccc(/C=C/c2ccnc3ccccc23)cc1 | -14% | / | / | / | / | /
CCOC(=O)NC(=O)C(/C=N/c1sccc1C(=O)OC)=C(\C)O | 1% | -3% | -1% | 0% | 3% | 14µM*
OC[C@@H]1O[C@H](OC2[C@@H](O)[C@@H](O)C(O)O[C@@H]2CO)[C@H](O)[C@@H](O)[C@@H]1OC1O[C@H](CO)[C@@H](O)[C@H](O)[C@@H]1O (stereo partly specified) | / | / | -1% | / | -4% | 4%
Cc1nn(CCCC(=O)NCCc2ccc(Cl)cc2)c(=O)c2c1sc1ccccc12 | 45µM* | -4% | -5% | -5% | / | /
COc1ccc(NC(=O)CN(C)C(=O)c2cc3c(s2)CCC3)cc1 | 25µM* | ? | / | -32% | 1.9µM* | /
COc1cc2sc3cc(NCC[C@@H]4CCCN4C)ccc3c(=O)c2cc1OC | 22µM* | 3% | / | 9% | ? | /
Cc1nc(CC(=O)N/N=C/c2ccc(OCC(=O)O)cc2)cs1 | 41% | i | 1% | -14% | -6% | i
Cc1cnc(NC(=O)c2ccc3c(c2)OCCO3)s1 | -14% | -12% | / | -5% | 0% | /
CC[C@H](C)[C@H](NC(=O)[C@H](C)NC(=O)[C@@H](N)C(C)C)C(=O)N[C@H](C(=O)N[C@H](C(=O)N[C@@H](CC(C)C)C(=O)N[C@H](C(=O)N[C@@H](CCCCN)C(=O)O)C(C)C)C(C)C)[C@@H](C)O | / | / | -4% | / | -2% | -15%
SMILES | FEN1 inhibitor | PGK inhibitor | BLM helicase inh | GLS inh | APE1 inh | RECQ1 inh
CCCCCCN(C(=O)CCCCCN1C(=O)NC(c2ccc(C3CCCCC3)cc2)C(C(=O)OCc2ccccc2)=C1C)C(C(=O)NCCCC)c1ccc(OCC(=O)OC)c(C(=O)OC)c1 (stereo unspecified) | / | / | -9% | / | 0.45µM*! | -12%
O=C(O)c1cc(O)c2c(c1)[C@@H]([C@H]1c3cc(C(=O)O)cc(O)c3C(=O)c3c(O[C@@H]4O[C@H](CO)[C@@H](O)[C@H](O)[C@H]4O)cccc31)c1cccc(O[C@@H]3O[C@H](CO)[C@@H](O)[C@H](O)[C@H]3O)c1C2=O | 3.2µM* | 3.2µM* | / | 1.8µM* | 0.067µM* | /
CCn1c(CCC(=O)O)nc2cc(S(=O)(=O)N(C)C)ccc21 | 1% | i | 4% | 0% | 0% | i
O=C(O)c1cc(N2C(=O)C=CC2=O)cc(N2C(=O)C=CC2=O)c1 | 10µM* | ? | / | ? | / | /
O=C1NC(=O)/C(=C/c2cccn2-c2ccc(P(O)O)cc2)N1 | / | / | / | / | 38% | /
COc1ccc(/C=C/C(=O)NCc2ccccn2)cc1 | 2% | 4% | 1% | 13% | 0% | -42%
CN(C)c1ccc(C(=C2C=CC(=[N+](C)C)C=C2)c2c(O)c(S(=O)(=O)[O-])cc3cc(S(=O)(=O)O)ccc23)cc1 | 45µM* | / | -16% | 73% | / | /
Cc1ccc2onc(CNC(=O)N3CCN(c4cccc(C)c4C)CC3)c2c1 | -14% | -5% | -4% | 13% | / | /
CCS(=O)(=O)C1=NN2C(=N)/C(=C\c3ccc(SCc4ccco4)o3)C(=O)N=C2S1 | 45µM* | ? | -11% | ? | ? | ?
C/C(N)=C(/C#N)C(=O)CSc1nnnn1-c1ccc(C)cc1 | -19% | 0% | -7% | 0% | -3% | 20µM*
CN1C2CCC1CC(NC(=O)n1c(=O)[nH]c3ccccc31)C2 (stereo unspecified) | / | / | / | -3% | / | /
C[n+]1c(-c2ccccc2)cc2c(=Cc3ccc([N+](=O)[O-])cc3)c3ccccc3n21 | -19% | 0% | / | 10µM* | / | /
c1ccc2c(c1)Nc1cc3ccccc3cc1S2 | -1% | -2% | -9% | -4% | 3% | 1%
Cc1[nH]c(=O)[nH]c(=O)c1S(=O)(=O)Nc1cccc(Cl)c1C | 17% | 5% | -3% | -2% | / | /
Cc1onc(-c2c(F)cccc2Cl)c1C(=O)N[C@@H]1C(=O)N2C(C(=O)O)C(C)(C)S[C@H]12 (stereo partly specified) | -23% | 2% | / | 11µM* | 9% | /
CCOC(=O)c1c(NC(C)=O)sc2c(OCC(O)CNC(C)(C)C)c(Br)ccc12 (stereo unspecified) | 22µM* | / | -10% | -15% | ? | 7%
O=C(Nc1cccc(Cl)c1)c1cc(N=Nc2ccc([N+](=O)[O-])cc2Cl)ccc1O | -21% | / | 18µM* | -2% | -3% | -5%
Cc1cc(NS(=O)(=O)c2ccc(Nc3nc(-c4sc(N)nc4C)cs3)cc2)no1 | 56µM* | -8% | -13% | ? | -5% | ?
Nc1c(/C=C2/C=CC(=O)C(O)=C2)c(=O)nc2sc(CC(=O)N3CCCC3)nn12 | ? | ? | -19% | ? | 11µM* | /
O=C(NCCCCNC(=O)c1ccc(F)cc1)c1ccc(F)cc1 | -1% | -3% | 0% | -11% | -4% | /
